The sample as a whole holds a higher share of hits than the screen did.
AmpC inh no detg: blocks E. coli AmpC beta-lactamase in detergent-free assay; AID 485341; AmpC nitrocefin hydrolysis, absorbance 480 nm, 0.0001% Triton; Potency, µM (highest dose often 57.1 µM), without a hit: top-dose activity change, negative = inhibition, usual class: inhibitors; P00811; 330,000 tested, 0.52% active;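 note: potency is the fitted concentration of half-maximal effect; plate controls were no compound for no effect and no enzyme for full effect; nearly all actives have a fitted effect of over 20% in size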
Target sequence (P00811 whole entry, looked up): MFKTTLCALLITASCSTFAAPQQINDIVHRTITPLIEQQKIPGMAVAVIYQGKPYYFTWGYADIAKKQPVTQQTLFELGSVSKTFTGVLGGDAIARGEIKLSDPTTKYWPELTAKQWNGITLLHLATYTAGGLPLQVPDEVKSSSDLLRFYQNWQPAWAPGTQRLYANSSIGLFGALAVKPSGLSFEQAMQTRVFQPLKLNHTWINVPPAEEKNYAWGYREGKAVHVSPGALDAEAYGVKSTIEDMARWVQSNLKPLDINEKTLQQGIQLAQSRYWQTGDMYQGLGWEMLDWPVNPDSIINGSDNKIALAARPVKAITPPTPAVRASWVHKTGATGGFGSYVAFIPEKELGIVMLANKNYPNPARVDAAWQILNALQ
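20 mM phosphate pH 7.0 + 0.01% (detergent screen) or 0.0001% Triton X-100; 5.3 nM AmpC reagent; cpd preinc 15 min RT; nitrocefin (800 uM stock) to start; A480 q20 s × 4 min; Activity was normalised to no-enzyme and no-compound control wells.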
SARS PLpro yeast: SARS-CoV PLP inhibition in yeast; S. cerevisiae expressing SARS-CoV PLpro, growth rescue; Potency, µM (titrated, usually from 32.9 µM), for the others: at the highest dose activity, positive = growth rescue, actives largely listed as activators; 330,000 tested, 0.19% active; AID 485353; calls by dose curve; note: potency is the fitted concentration of half-maximal effect; 0% is about no effect; nearly all actives have a fitted effect of over 55% in size
AMA1-RON2 inh: inhibitors of Plasmodium falciparum AMA1-RON2 interaction. 360,000 tested, 0.2% active. Potency, µM (titrated, usually from 58.2 µM), for the others: at the highest dose activity change, negative = inhibition, usual class: inhibitors. AlphaScreen AMA1-biotinylated RON2 peptide binding. AID 720542;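 note: potency is the fitted concentration of half-maximal effect; 0% = vehicle wells and -100% = peptide control; nearly all actives have a fitted effect of over 45% in size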
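AMA1 (3D7) with his tag at 25 nM final met compounds first, then biotinylated RON2 peptide at 25 nM; detection used donor plus acceptor beads, 10 µg/mL apiece, read by AlphaScreen after 30 min at room temperature.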
Shiga toxin inh: inhibitors of Shiga toxin in Vero cells. inhibition, % at 38.7 µM. Vero cells, Shiga toxin protein synthesis inhibition reporter. 290,000 tested, 9.2% active; in the data active = inhibition mostly above about 28%, no sharp cut-off; inactive = mostly below about 43%; note: 0% is about no effect
CHX counter: counter-screen for Shiga toxin inhibitors: cycloheximide protein synthesis inhibition; AID 2314; 300,000 tested, 12% active; cell reporter, cycloheximide protein synthesis inhibition counterscreen; max response, %; in the data active = max response mostly above about 13%, no sharp cut-off; inactive = mostly below about 14%; note: read at 38.3 µM for the half of the compounds with a filed dose; 0% is about no effect
AmpC detergent: blocks E. coli AmpC beta-lactamase in detergent assay; AmpC hydrolysis of nitrocefin, absorbance 480 nm, 0.01% Triton; AID 485294; Potency, µM (doses to about 114 µM), for the others: at the highest dose activity change, negative = inhibition, most hits filed as inhibitors; 370,000 tested, 0.041% active;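 note: potency is the fitted concentration of half-maximal effect; 0% = no-compound wells and -100% = no-enzyme wells; nearly all actives have a fitted effect of over 25% in size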
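AmpC (5.3 nM in the dispensed reagent) in 20 mM phosphate pH 7.0 with 0.01% (detergent screen) or 0.0001% Triton X-100 was preincubated with compounds for 15 min at room temperature. Nitrocefin was then added from an 800 uM solution, and hydrolysis was followed at 480 nm.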
* marks the source's active call; other numbers are inactive results; u = inconclusive; x = no result shown; [ ] = dose if it differs, or a comment. Unless noted, calls come from the whole dose curve; as a rule, active = well fitted curve in the direction sought with a large enough effect; inconclusive = small, poorly fitted or top-dose-only effect, or another doubt; inactive = no such curve, though single readings can be large; an effect the other way counts as inactive or inconclusive.

SMILES	AmpC inh no detg	SARS PLpro yeast	AMA1-RON2 inh	Shiga toxin inh	CHX counter	AmpC detergent
Cc1nn(-c2ccccc2)c(C)c1-c1ccccc1O	-11%	-8%	3%	39	11	-3%
COc1ccccc1C(=O)N/C(N)=N/c1nc2ccccc2o1	-25%	0%	4%	37*	20	-14%
O=C(c1ccccn1)c1cc2ccccc2n1S(=O)(=O)c1ccccc1	-30%	-19%	0%	43*	26*	-8%
Cn1c(=O)c2c(-c3ccccc3)n3c(c2n(C)c1=O)C(c1ccco1)Nc1ccccc1-3 (stereo not given)	x	x	x	x	x	26%
COc1ccc(C(=O)Nc2ccnc(-c3cccnc3)n2)cc1	-11%	0%	10%	50	14	-5%
Oc1cccc(NC(=S)N=Nc2c(O)[nH]c3ccccc23)c1	-46%	0%	46%	62*	42*	10%
O=C(CSc1nnc(-c2cccnc2)n1Cc1ccco1)N1CCc2ccccc21	78%	-3%	-4%	-15	1	-11%
CC(C)Cn1[nH]c2c3c(ccc2c1=O)C(=O)c1ccccc1C3=O	-35%	-10%	-9%	61	27*	-3%
CC(=O)Nc1ccc(C2=NN(c3ccccc3)C(c3ccccc3)C2)cc1 (stereo not given)	55%	-5%	24%	47*	43*	3%
COCC(C)n1c(C)cc(C(=O)CSc2nnc(-c3ccco3)o2)c1C (stereo not given)	-2%	-5%	-7%	x	x	x
O=C(Nc1ccc2c(c1)OCO2)c1cccc(Cl)c1	-51%	-11%	0%	107*	49*	-11%
COc1ccc(CN2CCOCC2)cc1OC	-14%	-12%	-2%	-1	-2	-6%
Cc1ccc(NC(=S)N2CCSC2c2cccs2)cc1 (stereo not given)	-49%	5%	78%	132*	29*	6%
O=C(COc1ccc(Br)cc1Cl)NC(=O)NC1CCCC1	-10%	0%	5%	x	x	u
Cc1csc(CN(C)C(=O)c2cn(Cc3cccc4ccccc34)nn2)n1	-12%	-1%	-17%	36*	21	-4%
COc1cccc(C2=CC(=O)C[C@H](c3ccc(Cl)cc3)C2)c1OC	116%	3%	-3%	x	x	4%
O=C(Nc1nnc(-c2ccccc2)o1)c1cccc(N2C(=O)CCC2=O)c1	-19%	9%	25%	-6	-2	-13%
C[C@@H](NC(=O)[C@@H]1Cc2ccccc2CN1)C(=O)Nc1ccc2c(c1)OCO2	-20%	-7%	43%	10	17*	-12%
COc1cc(C(=O)N/N=C/c2cn(Cc3cccc(F)c3)c3ccccc23)ccc1O	-46%	7%	-13%	17	4	u
COC(=O)CCCc1nc2ccccc2s1	0%	3%	-4%	33*	25	-13%
O=C(c1ccc2c(c1)OCO2)N1CCN(c2ncccn2)CC1	-7%	-20%	-6%	16	-3	-6%
Cc1ccc(/C=C2/CNC/C(=C/c3ccc(C)cc3)C2=O)cc1	x	x	2%	x	x	x
COc1cccc(C(=O)Nc2ncc3c(n2)CC(C)CC3=O)c1 (stereo not given)	1%	-6%	-2%	71*	40*	6%
COc1ccc(-c2cc(C(=O)N3CCCC3)no2)cc1OC	4%	-6%	-2%	86*	20*	-1%
O=C(CN(C(=O)CCC(=O)Nc1nccs1)c1ccc(F)c(Cl)c1)NCC1CCCO1 (stereo not given)	42%	3%	4%	-20	-2	-4%
SMILES	AmpC inh no detg	SARS PLpro yeast	AMA1-RON2 inh	Shiga toxin inh	CHX counter	AmpC detergent
O=C(O/N=C(/c1ccccc1)c1ccncc1)c1ccc(F)cc1	-2%	-9%	15%	-4	-7	-3%
Cc1nn(-c2ccc(N3CCCCC3)nn2)c(C)c1CCC(=O)Nc1ccc(F)c(F)c1	59%	-33%	-12%	103*	60*	-7%
O=C(Cn1ccc(=O)[nH]c1=O)Nc1nccs1	x	x	-4%	x	x	x
Cc1cc(C(=O)CSc2nc3ccccc3[nH]2)c(C)n1C	-27%	-2%	-15%	54*	46*	-5%
COc1ccc(CCNC(=O)c2cnc3ccccc3n2)cc1	-4%	-4%	-17%	43	14*	-2%
Cc1nc(N)sc1-c1csc(N(C)c2ccc(O)cc2)n1	-7%	-1%	23%	66*	23*	u
Cc1ccc(CNC(=S)Nc2ccc(NS(=O)(=O)c3ccc(C)cc3)cc2)cc1	2.2µM*	-5%	-9%	-6	0	0%
Cc1ccc(C(=O)NN=C2CCCCCC2)s1	-34%	-5%	45%	59*	47*	u
CN(C)c1ccc(NC(=O)Nc2cccc(Cl)c2)cc1	5µM*	-8%	u	50*	31*	u
CCCC(=O)Nc1ccc(C2C(=O)c3ccccc3C2=O)cc1	0%	8%	5%	28	12*	-8%
CC(C)CCNC(=O)c1cc(-c2cccs2)nc2ccccc12	8%	-1%	-4%	15	-2	7%
COc1ccccc1C(=O)NC(CCSC)C(=O)NNC(=O)c1ccc(F)cc1 (stereo not given)	-25%	6%	82%	-8	-1	4%
COc1ccc(N2CCN(c3ncccn3)CC2)cc1	-5%	7%	11%	152*	24*	0%
NC(=O)c1ccccc1NC(=O)COc1ccc(Cl)cc1	-19%	-2%	-1%	90*	29*	1%
CCn1c(SCC(=O)N(C)CCC#N)nc2cc(S(=O)(=O)N3CCOCC3)ccc21	-4%	4%	-9%	x	x	-16%
Cc1ccccc1OCC(=O)OCC(=O)c1ccc(OC(=O)c2ccccc2)cc1	-37%	-1%	11%	18	-3	0%
COc1ccc2[nH]c(C(=O)O)c(CCC(=O)O)c2c1	-13%	-3%	-14%	-14	-3	1%
CCOc1cc(N2CCOCC2)c(OCC)cc1NC(=O)CN1C(=O)NC(Cc2ccccc2)C1=O (stereo not given)	1%	4%	-11%	13	1	-3%
CCN(CC)S(=O)(=O)c1cccc(C(=O)Nc2cccc(C)c2)c1	-16%	-3%	8%	25	27*	-10%
O=C(CCCc1nc(-c2ccccc2)no1)NC1CCCC1	-5%	0%	-9%	2	-2	4%
O=C(CCc1nnc(-c2ccccc2)o1)NCc1cc(F)ccc1F	-2%	1%	26%	29	17*	9%
N=C1C(c2nc3ccccc3c(=O)[nH]2)=C(O)CN1CCO	-17%	1%	8%	-17	11	u
CC(=O)Nc1ccc(/C=C(\C#N)C(=O)NC2CCCCC2C)cc1 (stereo not given)	-11%	2%	37%	-10	6	1%
O=C(CCSc1ccccc1)N1CCCC1	0%	-2%	3%	79*	46*	-2%
CC(C)C(=O)Nc1cccc(NC(=O)c2cc3ccccc3o2)c1	-15%	-4%	2%	42*	54*	u
CCn1cc(C(=O)OCC(=O)N(C)Cc2ccccc2)c(=O)c2ccc(C)nc21	1%	-2%	20%	-5	-2	-9%
